Type in all cases: functional
For test [1], the target named is Solute carrier family 2, facilitated glucose transporter member 1 (Homo sapiens) (UniProt P11166). In words: ST_JUDE_LEISH: Cytotoxicity at 2uM final concentration against transgenic Leishmania Mexicana promastigotes LmGLUT1 that are glucose transport deficient and complemented with the human glucose transporter GLUT1. Activity is measured by DNA content using SYBR green in vitro.

The target of test [2] is Hexose transporter 1 (Plasmodium falciparum) (UniProt O97467). In words: ST_JUDE_LEISH: Cytotoxicity at 2uM final concentration against transgenic Leishmania Mexicana promastigotes LmPfHT that are glucose transport deficient and complemented with the Plasmodium falciparum hexose transporter. Activity is measured by DNA content using SYBR green in vitro.
The target in test [3] is Glucose transporter (Leishmania mexicana) (UniProt O61059). In words: ST_JUDE_LEISH: Cytotoxicity at 2uM final concentration against transgenic Leishmania Mexicana promastigotes LmGT2 that are glucose transport deficient and complemented with the L. Mexicana glucose transporter 2. Activity is measured by DNA content using SYBR green in vitro.

This is an account of results in ChEMBL document CHEMBL3433997, “St. Jude Leishmania screening dataset” (2016).

Structures are written as SMILES.

Solute carrier family 2, facilitated glucose transporter member 1 (Homo sapiens), sequence (P11166 whole entry): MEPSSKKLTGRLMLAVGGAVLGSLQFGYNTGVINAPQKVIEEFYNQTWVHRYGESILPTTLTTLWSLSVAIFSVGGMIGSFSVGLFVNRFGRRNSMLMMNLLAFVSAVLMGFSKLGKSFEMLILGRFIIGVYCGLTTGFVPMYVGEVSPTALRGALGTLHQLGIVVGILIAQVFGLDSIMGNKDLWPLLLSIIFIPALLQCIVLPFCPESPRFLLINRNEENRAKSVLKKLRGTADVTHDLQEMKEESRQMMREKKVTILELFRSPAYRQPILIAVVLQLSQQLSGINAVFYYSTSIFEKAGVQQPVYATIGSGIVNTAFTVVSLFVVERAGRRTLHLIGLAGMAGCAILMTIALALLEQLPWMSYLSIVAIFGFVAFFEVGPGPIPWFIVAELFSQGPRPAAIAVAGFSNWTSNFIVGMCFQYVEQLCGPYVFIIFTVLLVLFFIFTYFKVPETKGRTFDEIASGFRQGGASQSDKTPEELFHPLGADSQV

In general, inhibition refers to the change of the read-out against control, counted positive when it falls. `CCCCc1cc(NCC)nc(Nc2cccc(OC)c2)n1`: the inhibition is 38.6% in test [1], 27% in test [2] and 19.1% in test [3].

With `Cn1ccnc1CCC(=O)Nc1ccc(Cl)cc1C(=O)Nc1ccc(Cl)cc1`, the inhibition in test [1] came out at 2.75%; in test [2], 1.39%; in test [3] it was 2.79%.

As to `Cc1[nH]cnc1Cc1ccc2c(c1O)c1ccccc1n2C`, the inhibition is 2.71% in test [1], -0.2% in test [2] and -0.18% in test [3].

As for `CC(C)C[C@@H](/C=N/N1CCNC1=O)NC(=O)[C@H](CC(C)C)NC(=O)c1ccc(OCCN2CCOCC2)cc1`, the values for the inhibition in test [1], in test [2] and in test [3] were 0.84%, 6.5% and 0.69%, respectively.

Consider `Cc1c(C)n(C2CCCCC2)c2ncnc(OC3CCN(CC(=O)NC4CC4)CC3)c12`, for which the inhibition in test [1] was -0.52%; in test [2], -3.58%; in test [3], 1.68%.

For `COCCn1c(C)nc2ccccc2c1=O`, the inhibition in test [1] was 1.04%; in test [2] it was 1.69%; in test [3], -0.79%.

Take `Cc1cc(=NN=Cc2cccc(Cl)c2)c2ccccc2[nH]1`: the results for the inhibition in test [1], in test [2] and in test [3] were 5.11%, 6.14% and 3.65%, respectively.

Turning to `CCC(=O)Nc1nnc(Cc2ccc(OC)c(OC)c2)s1`, the inhibition in test [1] worked out at 9.1%; in test [2], 10.1%; in test [3], 6.69%.

For `COc1ccc(-c2cccc(NC(=O)c3ccc(C#N)cc3)c2)cc1CN1CCCC1`, the inhibition in test [1] came out at 11.3%; in test [2], 11.1%; in test [3] it was 2.91%.

`CN(CCN(C)CC(O)c1ccc(Cl)c(Cl)c1)CC(O)c1ccc(Cl)c(Cl)c1` (centres undefined): the inhibition in test [1] was 11.5%; in test [2], 9.66%; in test [3] it was 9.87%.

In the case of `CCOC(=O)NC1=NC(C)(C)N(OCc2ccc(Cl)c(Cl)c2)C(NC(=O)OCC)=N1`, the results for the inhibition in test [1], in test [2] and in test [3] were 3.54%, 2.08% and 2.54%, respectively.

In the case of `c1ccc2c(NCCOCCNc3c4ccccc4nc4ccccc34)c3ccccc3nc2c1`, the inhibition in test [1] worked out at 1.61%; in test [2] it was 2.67%; in test [3] it was 3.48%.

On to `CCc1c[nH]c2c(N3CCCC3=O)cc(C(=O)N[C@@H](Cc3ccccc3)[C@H](O)CNC(C)(C)CCCC(C)C)cc12`, for which the figures for the inhibition in test [1], in test [2] and in test [3] were 12.2%, 9.72% and 8.72%, respectively.
